Measurements: PubChem BioAssay AID492992 (Johns Hopkins Ion Channel Center, 2010)
Among all 4,900 compounds or so, about 2,100 (43%) were called active.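 Rule for the calls: active = thallium signal inhibited by more than 5 SD of the compound-free buffer control wells, on both duplicate plates; inactive = the rest.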 So high a share suggests a set chosen from earlier hits. A selection follows.

These compounds were tested against Potassium channel subfamily K member 9 (Homo sapiens) (UniProt Q9NPC2) (assay: blockers of human TASK-3 (KCNK9) channel – HEK293 cells, thallium flux, duplicate, confirmation (AID 492992;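 for inhibition: 0% = assay buffer control wells without compound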)). Details: FluxOR thallium flux fluorescence, at 10 µM; active compounds read high.
Sequence of Potassium channel subfamily K member 9 (Homo sapiens) (Q9NPC2 whole entry, looked up): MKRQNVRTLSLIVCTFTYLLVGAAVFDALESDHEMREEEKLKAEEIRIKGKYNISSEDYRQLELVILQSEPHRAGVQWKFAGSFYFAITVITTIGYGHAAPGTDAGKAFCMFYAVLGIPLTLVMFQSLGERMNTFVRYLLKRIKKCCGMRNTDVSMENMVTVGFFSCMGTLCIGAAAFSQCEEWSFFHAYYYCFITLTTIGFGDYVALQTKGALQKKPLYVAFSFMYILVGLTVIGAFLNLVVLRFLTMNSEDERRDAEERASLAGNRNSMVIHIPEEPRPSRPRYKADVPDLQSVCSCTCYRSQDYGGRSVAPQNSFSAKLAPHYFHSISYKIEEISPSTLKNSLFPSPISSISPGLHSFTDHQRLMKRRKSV

inhibition, inactive:
Cc1ccnc(N2CCN(C(=O)CSc3nc4ccccc4nc3N3CCCCC3)CC2)c1
Cc1cccc(NC(=O)CN2CCCN(S(=O)(=O)c3ccc(Br)s3)CC2)c1
O=C1CC(c2ccccc2)=NN1c1ccc([N+](=O)[O-])cc1
Cc1ncoc1C(=O)N1CCCC(C(=O)c2ccc3c4c(cccc24)CC3)C1 (centres undefined)
COc1cccc(COC(=O)C2CCN(S(=O)(=O)c3ccc(Cl)cc3)CC2)c1OC
CC1CCN(C(=S)c2ccc(-c3ccc(Cl)cc3Cl)o2)CC1
O=C(CC(NC(=O)c1ccccc1)c1ccccc1)Nc1ccc(F)c(F)c1 (centres undefined)
O=C1N=C2SCCN2/C1=C\c1c(Cl)cccc1Cl
Cc1cccc(NC(=O)N(Cc2cc3cc(C)cc(C)c3[nH]c2=O)CC2COCCO2)c1 (centres undefined)
Cc1cc(OC(C)C(=O)Nc2ccc(S(=O)(=O)Nc3onc(C)c3C)cc2)cc(C)c1Cl (centres undefined)
CCOC(=O)N/N=C/c1cn(Cc2ccccc2Cl)c2ccccc12
O=C1/C(=C/c2ccc3c(c2)OCO3)CCC/C1=C\c1ccc2c(c1)OCO2
Cc1ccc(C(=O)/C=C/c2c(C)nn(-c3ccccc3)c2Cl)cc1
Cc1ccc(C(=O)c2c(NC(=O)c3ccccc3)sc(C)c2C)cc1
COc1ccc(-c2oc(/N=C/N3CCCC3)c(C#N)c2-c2ccc(OC)cc2)cc1
CCCCN(Cc1ccccc1)C(=O)C1CCN(Cc2sccc2C)CC1
COc1cccc(CN(C)C(=O)CC23CC4CC(CC(C4)C2)C3)c1OC
COCCN(C(=S)Nc1cccc(Cl)c1C)C(C)c1ccco1 (centres undefined)
O=C(Nc1nnc(SCc2ccc(Cl)cc2Cl)s1)C1COc2ccccc2O1 (centres undefined)
O=C1CC(NNc2ccccc2)C(=O)N1c1cccc(Cl)c1 (centres undefined)
O=C(NC1Cc2ccccc2C1)c1cc(COc2cccc(C(F)(F)F)c2)on1
COc1cc(C2CC(=O)N3CN(Cc4ccccc4)CSC3=C2C#N)ccc1OCc1ccccc1 (centres undefined)
CCOC(=O)N1CCN(C(=O)COc2ccc3oc4c(c3c2)CCCC4)CC1
CC(C)(C)C1CCC(C(=O)NCC(c2cccs2)N2CCOCC2)CC1 (centres undefined)
COc1ccc(C(=O)C2CCCN(Cc3ccc4nonc4c3)C2)c(C)c1 (centres undefined)
COc1ccc(C(=O)C2CCCN(C(=O)c3ccc(OC)o3)C2)c(C)c1 (centres undefined)
Cc1ccc(NC2CCCN(C(=O)CCC3(C)CC3)C2)cc1C (centres undefined)
CCOc1ccccc1NC(=O)C1CCCN(S(=O)(=O)c2ccccc2)C1 (centres undefined)
Cc1ccc(N2CCN(S(=O)(=O)c3ccc(F)cc3)CC2)c(C)c1
Cc1ccc(C)c(NC(=S)NNC(=S)Nc2ccc(C(C)C)cc2)c1
Cc1ccc(C2=NN(C)c3nc4ccccc4n3C2)cc1
COc1cc(Cl)ccc1OCc1cc(C(=O)N2CC[C@@H]3CCCC[C@H]3C2)no1
COc1ccc(C2Nc3ccccc3C(=O)N2Cc2ccccc2)cc1Cn1nnc2ccccc21 (centres undefined)
O=C(NCCCc1ccccc1)c1cc(COc2c(F)cccc2F)on1
CC1=CC(C)(C)N(C(=O)CSc2nnc(-c3ccccc3)o2)c2ccc(C)cc21
O=[N+]([O-])c1ccc(N2CCN(CC(O)COc3ccccc3)CC2)cc1 (centres undefined)
O=C(Nc1ccc2c(c1)CCC2)c1cccc(S(=O)(=O)Nc2ccccc2Cl)c1
CC1=C/C(=N\OS(=O)(=O)c2ccccc2)C=CC1=O
CCOC(=O)C1(CCOc2ccccc2)CCN(Cc2cc(OC)c(O)cc2Cl)CC1
COC(C(=O)Nc1ccc(S(=O)(=O)Nc2ccc(C)c(C)c2)cc1)c1ccccc1 (centres undefined)
CCc1nnc(NS(=O)(=O)c2ccc(NC(=S)NC(=O)/C=C/c3cccs3)cc2)s1
Cc1ccc(C(=O)c2c(NC(=O)c3ccncc3)sc3c2CCCC3)cc1
COc1ccc([N+](=O)[O-])cc1-c1nc2ccccc2nc1-c1ccccc1
COc1ccc(OC)c(-c2csc(-c3cccs3)n2)c1
COc1cccc(C(=O)NCCSc2ccc(Br)cc2)c1
O=C(CSCc1ccc(Cl)cc1)N1CCN(Cc2ccc3c(c2)OCO3)CC1
Cc1ccc(SCC(=O)c2cc(C)c(OC(=S)N(C)C)c(C)c2)cc1
CC(C)(C)NC(=O)NC(=O)CN1CCC(Cc2ccccc2)CC1
COc1cc(C(CCN2CCN(c3ccccc3)CC2)c2c(OC)cc(OC)c3ccc(=O)oc23)cc(OC)c1OC (centres undefined)
Cc1ccc(OS(=O)(=O)c2ccc(-c3csc(C)n3)s2)c(C)c1
CCCCOC(=O)CCCc1ccc([N+](=O)[O-])cc1[N+](=O)[O-]
Cc1cccc(N(C)C(=O)CN2C(=O)COc3ccc(S(=O)(=O)N4CCCCCC4)cc32)c1
C/C(=N\NC(=S)Nc1ccc(C)cc1)c1cc2ccccc2o1
O=C(NCc1ccco1)c1ccc(NS(=O)(=O)c2cccc([N+](=O)[O-])c2)cc1
CCOC(=O)C(C)n1cnc2scc(-c3ccc(C)c(C)c3)c2c1=O (centres undefined)
CCC1(C)Cc2c(sc3[nH]c(=S)n(Cc4ccccc4)c(=O)c23)CO1 (centres undefined)
CCn1cnc2scc(-c3ccc(C)c(C)c3)c2c1=O
CCOc1ccccc1NC(=O)C12CC3CC(C1)CC(c1ccc(C)cc1)(C3)C2

inhibition, active:
COc1cc(Cl)c(C)cc1NC(=O)CSc1nnc(-c2ccco2)n1CC(C)C 41.5%
CN(CCC(=O)Nc1cc(S(=O)(=O)N(C)C)ccc1Cl)CC(=O)Nc1ccc(F)cc1 51.5%
COc1cc(NC(=S)NCCSc2ccc(C)cc2)cc(OC)c1 27%
CCOC(=O)Cc1cc(=O)[nH]c(=O)[nH]1 25%
COc1cccc(COc2ccc(N(C)S(=O)(=O)c3ccccc3)cc2)c1 50%
CCCC1=Nc2cc(C(=O)NCc3ccco3)ccc2Sc2ccccc21 31.5%
CN(c1ccccc1)S(=O)(=O)c1cccc(NC(=O)Cc2c(F)cccc2Cl)c1 67.5%
CC1=NN(c2cccc(Cl)c2)C(=O)C12CC(C)=C(C)CS2 (centres undefined) 45.5%
Cc1ccc(CN(N=Nc2nonc2N)c2nonc2N)c(C)c1 68.5%
C=CCN(N=Nc1cccc([N+](=O)[O-])c1)c1cccc([N+](=O)[O-])c1 57.5%
COc1ccc(-c2nc(CCNC(=O)c3ccc(Br)o3)cs2)cc1 28.5%
O=C(COC(=O)c1ccccc1)Nc1ccccc1Sc1ccccc1 35%
CCOc1ccc(C2c3[nH]c4ccccc4c3CCN2Cc2cccn2-c2ncccn2)cc1 (centres undefined) 35%
O=C1c2ccccc2C2=Nc3ccccc3SC(c3ccccc3F)C12 (centres undefined) 50%
COC(=O)c1cc(NC2c3ccccc3C(=O)N2c2ccc(Cl)cn2)cc(C(=O)OC)c1 (centres undefined) 29.5%
O=C(Oc1ccc(Br)cc1C(=S)N1CCOCC1)c1cccc([N+](=O)[O-])c1 50%
CCc1ccccc1NC(=O)/C(=C/c1ccccc1)c1ccccc1 37.5%
CCOC(=O)[C@@H]1[C@H]2COc3ccc(Br)cc3[C@H]2N2C(=O)N(c3ccc(Cl)cc3)C(=O)[C@@]12C 56.5%
Fc1cccc(Cl)c1CSc1ccc(-c2ccco2)nn1 67%
CN(C)S(=O)(=O)N1CCC(Oc2cccc(C(=O)NCCCC3CCCC3)c2)CC1 62%
COc1cccc(NC(=S)N(CCc2c(C)[nH]c3ccccc23)Cc2ccco2)c1 59%
Cc1cccc2cc(CN(Cc3nnnn3Cc3ccccc3)C3CCCC3)c(=O)[nH]c12 27%
O=C(Nc1ccc(Cl)c(Cl)c1)N1CC=C(c2ccccc2)CC1 30%
CC(C)CC(COCc1ccc(Cl)cc1)N1CCN(C(=O)c2ccc(C(F)(F)F)cc2)CCC1=O (centres undefined) 39.5%
C=CCOc1ccc(/C=N/NC(=O)C(C)Sc2ccccn2)cc1OCC (centres undefined) 46.5%
COc1ccc(C(CCN(Cc2ccc(OC)c(OC)c2)C(=O)CCl)c2ccccc2)cc1 (centres undefined) 36%
COc1cccc(OC)c1C(=O)Nc1sc2c(c1C(N)=O)CCCC2 33%
O=C(Nc1ccccc1[N+](=O)[O-])C1C(c2ccccc2)=C1c1ccccc1 40%
CCOc1ccc(CN(Cc2ccco2)C(c2cccs2)c2nnnn2C(C)(C)C)cc1 (centres undefined) 60.5%
COC(=O)C1=C(Nc2ccc(C)cc2)C=C(C)C(C(=O)OC)C1c1ccc(F)cc1 (centres undefined) 36%
COc1ccc(C2CC(c3cccs3)=Nc3ccccc3S2)cc1OC (centres undefined) 40.5%
CCCCCCCCCCOC(=O)Cn1c(COc2ccc(C)cc2)[n+](C)c2ccccc21 65%
CCC(c1nnnn1Cc1ccco1)N(CCc1ccccc1)Cc1cc2cccc(C)c2[nH]c1=O (centres undefined) 47%
O=C(Nn1c(SCc2ccc([N+](=O)[O-])cc2)nc2ccccc2c1=O)c1ccc(F)cc1 65%
COc1ccc(C(C)=O)cc1COc1ccc(Cl)c(C)c1 46%
CCCCCCCCCCOC(=O)Cn1c(COc2cccc(OC)c2)[n+](C)c2ccccc21 67%
CCCCn1ccnc1C(=O)c1cccc(S(=O)(=O)N2c3ccccc3CC2C)c1 (centres undefined) 62%
Cc1nn(CC(=O)Nc2nc3ccccc3s2)c(C)c1[N+](=O)[O-] 48%
Clc1ccc(COn2c(-c3ccc(Cl)cc3Cl)nc3ncccc32)cc1 41%
CC1(C)CC(=O)CC2(C1)NCC(c1ccccc1Cl)c1c2[nH]c2ccccc12 (centres undefined) 66.5%
Cc1cc(C=O)c(C)n1-c1ccc(NC2CCCCC2)c([N+](=O)[O-])c1 63%
